The campaign covered roughly 5,500 compounds. About 2,000 (36%) were called active. Inconclusive results (about 18%) are left out. No stated cut-off is given here; in the data, active means normalized growth mostly below about 0.91 (no sharp cut-off); inconclusive means no clear call, values can overlap the other calls; inactive means mostly above about 0.92. This is one part of the list.
Test: chemical genetic growth profiling, strain panel (AID 1159580);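 further: tested at 20 µM; growth read once vehicle control cultures reached saturation at 30 °C; 1 = growth at the plate median or of vehicle wells; lower values mean less growth of the strain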
Settings: growth OD

Measured: normalized growth

CC(=O)OC[C@@]1(O)C[C@@]23CCC4c5ccoc5CC[C@]4(C)C2CC[C@@H]1C3 (some centres not stated)
active: S. cerevisiae deletion strains, locus YKL009W, strain mrt4, hits give low values 0.868 | S. cerevisiae deletion strains, locus YLR039C, strain RIC1, hits give low values 0.661 | S. cerevisiae deletion strains, locus YLR262C, strain YPT6 (second series), hits give low values 0.817 | S. cerevisiae deletion strains, locus YLR342W, strain FKS1 (second series), hits give low values 0.775 | S. cerevisiae deletion strains, locus YML032C, strain rad52, hits give low values 0.884 | S. cerevisiae deletion strains, locus YNL298W, strain CLA4, hits give low values 0.891 | S. cerevisiae deletion strains, locus YNL307C, strain MCK1, hits give low values 0.778 | S. cerevisiae deletion strains, locus YOR184W, strain ser1, hits give low values 0.69
inactive: S. cerevisiae deletion strains, locus YJR075W, strain HOC1, hits give low values 1.01 | S. cerevisiae deletion strains, locus YKL068W, hits give low values 0.969 | S. cerevisiae deletion strains, locus YKL085W, strain MDH1 (second series), hits give low values 0.967 | S. cerevisiae deletion strains, locus YKL085W, strain MDH1, hits give low values 0.967 | S. cerevisiae deletion strains, locus YKL160W, strain elf1, hits give low values 0.978 | S. cerevisiae deletion strains, locus YKL190W, strain CNB1, hits give low values 0.986 | S. cerevisiae deletion strains, locus YKR001C, strain vps1, hits give low values 0.942 | S. cerevisiae deletion strains, locus YKR026C, strain gcn3, hits give low values 1.01 | S. cerevisiae deletion strains, locus YKR091W, strain srl3, hits give low values 1 | S. cerevisiae deletion strains, locus YLL001W, strain dnm1, hits give low values 0.974 | S. cerevisiae deletion strains, locus YLL026W, hits give low values 1.02 | S. cerevisiae deletion strains, locus YLL041C, strain sdh2, hits give low values 1.02 | S. cerevisiae deletion strains, locus YLR027C, strain aat2, hits give low values 1.01 | S. cerevisiae deletion strains, locus YLR058C, strain SHM2, hits give low values 0.973 | S. cerevisiae deletion strains, locus YLR102C, strain apc9, hits give low values 0.973 | S. cerevisiae deletion strains, locus YLR113W, strain HOG1, hits give low values 0.901 | S. cerevisiae deletion strains, locus YLR221C, strain rsa3, hits give low values 0.968 | S. cerevisiae deletion strains, locus YLR258W, strain gsy2, hits give low values 0.99 | S. cerevisiae deletion strains, locus YLR262C, strain YPT6, hits give low values 0.624 | S. cerevisiae deletion strains, locus YLR268W, strain sec22, hits give low values 0.987 | S. cerevisiae deletion strains, locus YLR320W, strain mms22, hits give low values 0.945 | S. cerevisiae deletion strains, locus YLR330W, strain CHS5, hits give low values 0.969 | S. cerevisiae deletion strains, locus YLR342W, strain FKS1, hits give low values 1.01 | S. cerevisiae deletion strains, locus YLR357W, strain rsc2, hits give low values 0.963 | S. cerevisiae deletion strains, locus YLR370C, strain arc18, hits give low values 1 | S. cerevisiae deletion strains, locus YLR371W, strain rom2, hits give low values 0.96 | S. cerevisiae deletion strains, locus YLR384C, strain iki3, hits give low values 1.03 | S. cerevisiae deletion strains, locus YLR418C, strain cdc73, hits give low values 0.983 | S. cerevisiae deletion strains, locus YML016C, strain PPZ1, hits give low values 0.978 | S. cerevisiae deletion strains, locus YML120C, strain ndi1, hits give low values 1.01 | S. cerevisiae deletion strains, locus YML124C, strain tub3, hits give low values 0.98 | S. cerevisiae deletion strains, locus YMR058W, strain fet3, hits give low values 0.952 | S. cerevisiae deletion strains, locus YMR078C, strain ctf18, hits give low values 0.965 | S. cerevisiae deletion strains, locus YMR125W, strain sto1, hits give low values 0.988 | S. cerevisiae deletion strains, locus YMR129W, hits give low values 1.02 | S. cerevisiae deletion strains, locus YMR205C, strain PFK2, hits give low values 0.981 | S. cerevisiae deletion strains, locus YMR223W, strain ubp8, hits give low values 0.905 | S. cerevisiae deletion strains, locus YMR231W, strain pep5, hits give low values 1.01 | S. cerevisiae deletion strains, locus YMR263W, strain SAP30, hits give low values 0.985 | S. cerevisiae deletion strains, locus YMR307W, strain GAS1, hits give low values 0.779 | S. cerevisiae deletion strains, locus YNL067W, strain RPL9B, hits give low values 0.963 | S. cerevisiae deletion strains, locus YNL071W, strain lat1, hits give low values 0.964 | S. cerevisiae deletion strains, locus YNL128W, strain TEP1, hits give low values 0.997 | S. cerevisiae deletion strains, locus YNL153C, strain GIM3, hits give low values 0.992 | S. cerevisiae deletion strains, locus YNL183C, strain NPR1, hits give low values 0.877 | S. cerevisiae deletion strains, locus YNL209W, strain ssb2, hits give low values 1.02 | S. cerevisiae deletion strains, locus YNL233W, strain BNI4, hits give low values 0.947 | S. cerevisiae deletion strains, locus YNL248C, strain rpa49, hits give low values 0.96 | S. cerevisiae deletion strains, locus YNL250W, strain rad50, hits give low values 0.976 | S. cerevisiae deletion strains, locus YNL271C, strain bni1, hits give low values 0.975 | S. cerevisiae deletion strains, locus YNL322C, strain KRE1 (second series), hits give low values 1.03 | S. cerevisiae deletion strains, locus YNL322C, strain KRE1, hits give low values 0.997 | S. cerevisiae deletion strains, locus YNR049C, strain mso1, hits give low values 1.01 | S. cerevisiae deletion strains, locus YNR052C, strain pop2, hits give low values 0.938 | S. cerevisiae deletion strains, locus YOL006C, strain TOP1, hits give low values 1.11 | S. cerevisiae deletion strains, locus YOL012C, strain htz1 1.41 | S. cerevisiae deletion strains, locus YOL147C, strain pex11, hits give low values 0.971 | S. cerevisiae deletion strains, locus YOR001W, strain rrp6, hits give low values 0.985 | S. cerevisiae deletion strains, locus YOR061W, strain CKA2, hits give low values 0.952 | S. cerevisiae deletion strains, locus YOR069W, strain VPS5, hits give low values 0.981 | S. cerevisiae deletion strains, locus YOR070C, strain gyp1, hits give low values 1.01 | S. cerevisiae deletion strains, locus YOR080W, strain dia2, hits give low values 1.02 | S. cerevisiae deletion strains, locus YOR083W, strain WHI5, hits give low values 0.978 | S. cerevisiae deletion strains, locus YOR106W, strain vam3, hits give low values 0.998 | S. cerevisiae deletion strains, locus YOR136W, strain idh2, hits give low values 0.95 | S. cerevisiae deletion strains, locus YOR144C, strain elg1, hits give low values 0.97 | S. cerevisiae deletion strains, locus YOR231W, strain MKK1, hits give low values 0.872 | S. cerevisiae deletion strains, locus YOR265W, strain rbl2, hits give low values 1.01 | S. cerevisiae deletion strains, locus YOR270C, strain vph1, hits give low values 1.21 | S. cerevisiae deletion strains, locus YOR290C, strain snf2, hits give low values 0.927 | S. cerevisiae deletion strains, locus YOR316C, strain cot1, hits give low values 0.966 | S. cerevisiae deletion strains, locus YPL051W, strain arl3, hits give low values 0.967 | S. cerevisiae deletion strains, locus YPL055C, strain LGE1, hits give low values 0.954 | S. cerevisiae deletion strains, locus YPL078C, strain atp4, hits give low values 0.931 | S. cerevisiae deletion strains, locus YPL106C, strain sse1, hits give low values 0.99 | S. cerevisiae deletion strains, locus YPL240C, strain hsp82, hits give low values 1.01 | S. cerevisiae deletion strains, locus YPL241C, strain CIN2, hits give low values 0.978 | S. cerevisiae deletion strains, locus YPL256C, strain CLN2, hits give low values 0.927 | S. cerevisiae deletion strains, locus YPR119W, strain clb2, hits give low values 0.967 | S. cerevisiae deletion strains, locus YPR141C, strain kar3, hits give low values 0.989 | S. cerevisiae deletion strains, locus YPR163C, strain tif3, hits give low values 0.962 | S. cerevisiae deletion strains, locus YPR167C, strain met16, hits give low values 0.978 | S. cerevisiae deletion strains, strain wtn01, hits give low values 0.948 | S. cerevisiae strains, strain wild type, hits give low values 0.964

Reference: PubChem BioAssay AID1159580 (chemical genetic matrix, 2015)
